# Reference: PubChem BioAssay (NCATS)
# “And” between values parts separate entries of the source, which are not always exact repeats. Equal values may be shown once. Results filed as inconclusive are left out. Entries that show only a call come without a potency. The source made the active and inactive calls. Calls come from the whole dose curve.
# Test: Cytotoxicity counterscreen for inhibitors of SARS-CoV-2 cell entry (AID 1645845); note: nearly all actives have a fitted effect of over 50% in size
# Details: cell viability (SARS-CoV-2 entry assay cells); series mostly up to 57.1 µM; activity change, negative = cytotoxicity: at the top concentration
# Method in brief: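 Expi293F/hACE2 cells seeded overnight; cpd pin-transferred in DMSO, 1 h preincubation, + media, 48 h 37 C 5% CO2; ATPLite 1step luminescence; normalized to cells and no cells.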
Compound,Potency,outcome,"activity change, negative = cytotoxicity"
CN1C(C(=O)Nc2ccccn2)=C(O)c2sccc2S1(=O)=O,inactive,–,–
COc1cc(C)c(/C=C/C(C)=C/C=C/C(C)=C/C(=O)O)c(C)c1C,–,inactive,–
CC(C(=O)O)c1ccc(C(=O)c2ccccc2)s1 (stereo unspecified),–,–,-15.2% (inactive)
CC(C)(C)NCC(O)COc1cccc2c1C[C@H](O)[C@H](O)C2 (stereo partly specified),–,inactive,–
O=C(OCC1(COC(=O)c2cccnc2)CCCC(COC(=O)c2cccnc2)(COC(=O)c2cccnc2)C1O)c1cccnc1,–,inactive,–
CN[C@@H]1CCc2[nH]c3ccc(C(N)=O)cc3c2C1,–,inactive,–
C[N+]1(C)[C@@H]2CC(OC(=O)[C@H](CO)c3ccccc3)C[C@H]1[C@@H]1O[C@@H]12 (stereo partly specified),inactive,–,–
O=P(O)(O)C(O)(Cn1ccnc1)P(=O)(O)O,inactive,–,–
CC(C)CN(C[C@@H](OP(=O)(O)O)[C@H](Cc1ccccc1)NC(=O)O[C@H]1CCOC1)S(=O)(=O)c1ccc(N)cc1,–,inactive,–
CC(=O)Nc1ccccc1,–,inactive,–
CCN1CCCC1CNC(=O)c1cc(S(=O)(=O)CC)c(N)cc1OC (stereo unspecified),inactive,–,–
CCCN1CCCC[C@H]1C(=O)Nc1c(C)cccc1C,–,–,-4.12% (inactive)
OCCOCCN1CCN(C2=Nc3ccccc3Sc3ccccc32)CC1,–,inactive,–
CCN1C(=O)NC(c2ccccc2)C1=O (stereo unspecified),–,inactive,–
C[N+]1(C)CCCC(OC(=O)C(O)(c2ccccc2)c2ccccc2)C1 (stereo unspecified),–,inactive,–
O=C(O)CCCCC(=O)O,–,–,2.12% (inactive)
Nc1nc(Cl)nc2c1ncn2[C@@H]1O[C@H](CO)[C@@H](O)[C@@H]1F,–,–,-19% (inactive)
NCc1ccc(S(N)(=O)=O)cc1,–,inactive,–
NS(=O)(=O)c1cc(-c2nn[nH]n2)c(NCc2cccs2)cc1Cl,–,–,-3.95% (inactive)

Compound,Potency,outcome,"activity change, negative = cytotoxicity"
C[C@H](NC(CCc1ccccc1)C(=O)O)C(=O)N1CCC[C@H]1C(=O)O (stereo partly specified),–,–,-0.438% (inactive)
CCCCCC[C@@H](CCC)C(=O)O,–,–,-4.22% (inactive)
CC(=O)NS(=O)(=O)c1ccc(N)cc1,–,–,-14.6% (inactive)
CN1CCN(C(c2ccccc2)c2ccc(Cl)cc2)CC1 (stereo unspecified),–,inactive,–
NC(N)=NCCN1CCCCCCC1,–,–,0.589% [at 0.702 µM] (inactive)
NC(=O)NC(=O)Cc1ccccc1,–,inactive,–
NS(=O)(=O)c1cc2c(cc1C(F)(F)F)NC(Cc1ccccc1)NS2(=O)=O (stereo unspecified),–,–,2.68% (inactive)
CCn1cc(C(=O)O)c(=O)c2cc(F)c(N3CCNC(C)C3)c(F)c21 (stereo unspecified),inactive,–,–
CC1(C)O[C@@H]2C[C@H]3[C@@H]4CCC5=CC(=O)C=C[C@]5(C)[C@@]4(F)[C@@H](O)C[C@]3(C)[C@]2(C(=O)CO)O1,inactive,–,–
N[C@@H](Cc1cc(I)c(Oc2ccc(O)c(I)c2)c(I)c1)C(=O)O,–,inactive,–
OCc1ccc(Cl)cc1Cl,–,inactive,–
Nc1ncnc2nc[nH]c12,–,–,2.72% (inactive)
C=CCN1CCc2nc(N)sc2CC1,–,inactive,–
O=c1[nH]c(=O)n([C@H]2O[C@H](CO)[C@@H](O)[C@@H]2O)cc1/C=C\Br,–,–,-6.21% (inactive)
CC(=O)OCC(=O)[C@@]1(O)CC[C@H]2[C@@H]3CCC4=CC(=O)C=C[C@]4(C)[C@@]3(F)[C@@H](O)C[C@@]21C,–,–,1.81% (inactive)
CCCCC(=O)OCC(=O)[C@H]1[C@H](C)C[C@H]2[C@@H]3C[C@H](F)C4=CC(=O)C=C[C@]4(C)[C@@]3(F)[C@@H](O)C[C@@]21C,–,inactive,–
CC(C(=O)O)c1ccc2c(c1)[nH]c1ccc(Cl)cc12 (stereo unspecified),–,–,1.94% (inactive)
CCCOC(=O)c1ccccc1,–,inactive,–
Cc1ccc(C(C)C)c(O)c1,–,inactive,–

# Test: Primary qHTS to identify inhibitors of SARS-CoV-2 cell entry (AID 1645846); note: nearly all actives have a fitted effect of over 45% in size; note: potency is the fitted concentration of half-maximal effect
# Details: SARS-CoV-2 pseudovirus cell entry assay, luminescence; activity change, negative = inhibition: at 57.1 µM (top of the series) unless noted; series mostly up to 57.1 µM
# Method in brief: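 Entry measured by luciferase signal 48 h after adding SARS-CoV-2-S pseudotyped MLV particles to HEK293-ACE2 cells preincubated 1 h with compounds. Normalisation: bald particles and spike particles.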
Compound,Potency,"activity change, negative = inhibition",outcome
CN1C(C(=O)Nc2ccccn2)=C(O)c2sccc2S1(=O)=O,inactive,–,–
COc1cc(C)c(/C=C/C(C)=C/C=C/C(C)=C/C(=O)O)c(C)c1C,–,-1.85%,–
CC(C(=O)O)c1ccc(C(=O)c2ccccc2)s1 (stereo unspecified),–,–,inactive
CC(C)(C)NCC(O)COc1cccc2c1C[C@H](O)[C@H](O)C2 (stereo partly specified),–,4.34%,–
O=C(OCC1(COC(=O)c2cccnc2)CCCC(COC(=O)c2cccnc2)(COC(=O)c2cccnc2)C1O)c1cccnc1,–,-30.1%,–
CN[C@@H]1CCc2[nH]c3ccc(C(N)=O)cc3c2C1,–,-34.4%,–
C[N+]1(C)[C@@H]2CC(OC(=O)[C@H](CO)c3ccccc3)C[C@H]1[C@@H]1O[C@@H]12 (stereo partly specified),inactive,–,–
O=P(O)(O)C(O)(Cn1ccnc1)P(=O)(O)O,–,–,inactive [at 5.25 µM]
CC(C)CN(C[C@@H](OP(=O)(O)O)[C@H](Cc1ccccc1)NC(=O)O[C@H]1CCOC1)S(=O)(=O)c1ccc(N)cc1,–,-18.7%,–
CC(=O)Nc1ccccc1,–,4.61%,–
CCN1CCCC1CNC(=O)c1cc(S(=O)(=O)CC)c(N)cc1OC (stereo unspecified),–,4.53% and -0.585%,–
CCCN1CCCC[C@H]1C(=O)Nc1c(C)cccc1C,–,-27.2%,–
OCCOCCN1CCN(C2=Nc3ccccc3Sc3ccccc32)CC1,–,-1.17%,–
CCN1C(=O)NC(c2ccccc2)C1=O (stereo unspecified),–,-1.94%,–
C[N+]1(C)CCCC(OC(=O)C(O)(c2ccccc2)c2ccccc2)C1 (stereo unspecified),–,-26.9%,–
O=C(O)CCCCC(=O)O,–,–,inactive
Nc1nc(Cl)nc2c1ncn2[C@@H]1O[C@H](CO)[C@@H](O)[C@@H]1F,22.4 µM (active),–,–
NCc1ccc(S(N)(=O)=O)cc1,–,–,inactive
NS(=O)(=O)c1cc(-c2nn[nH]n2)c(NCc2cccs2)cc1Cl,–,-3.88%,–

Compound,Potency,"activity change, negative = inhibition",outcome
C[C@H](NC(CCc1ccccc1)C(=O)O)C(=O)N1CCC[C@H]1C(=O)O (stereo partly specified),–,–,inactive
CCCCCC[C@@H](CCC)C(=O)O,–,–,inactive
CC(=O)NS(=O)(=O)c1ccc(N)cc1,–,–,inactive
CN1CCN(C(c2ccccc2)c2ccc(Cl)cc2)CC1 (stereo unspecified),10 µM (active),–,–
NC(N)=NCCN1CCCCCCC1,–,–,inactive [at 0.702 µM]
NC(=O)NC(=O)Cc1ccccc1,–,–,inactive
NS(=O)(=O)c1cc2c(cc1C(F)(F)F)NC(Cc1ccccc1)NS2(=O)=O (stereo unspecified),–,–,inactive
CCn1cc(C(=O)O)c(=O)c2cc(F)c(N3CCNC(C)C3)c(F)c21 (stereo unspecified),inactive,–,–
CC1(C)O[C@@H]2C[C@H]3[C@@H]4CCC5=CC(=O)C=C[C@]5(C)[C@@]4(F)[C@@H](O)C[C@]3(C)[C@]2(C(=O)CO)O1,inactive,–,–
N[C@@H](Cc1cc(I)c(Oc2ccc(O)c(I)c2)c(I)c1)C(=O)O,–,–,inactive
OCc1ccc(Cl)cc1Cl,–,–,inactive
Nc1ncnc2nc[nH]c12,–,–,inactive
C=CCN1CCc2nc(N)sc2CC1,–,–,inactive
O=c1[nH]c(=O)n([C@H]2O[C@H](CO)[C@@H](O)[C@@H]2O)cc1/C=C\Br,–,–,inactive
CC(=O)OCC(=O)[C@@]1(O)CC[C@H]2[C@@H]3CCC4=CC(=O)C=C[C@]4(C)[C@@]3(F)[C@@H](O)C[C@@]21C,–,2.18%,–
CCCCC(=O)OCC(=O)[C@H]1[C@H](C)C[C@H]2[C@@H]3C[C@H](F)C4=CC(=O)C=C[C@]4(C)[C@@]3(F)[C@@H](O)C[C@@]21C,–,–,inactive
CC(C(=O)O)c1ccc2c(c1)[nH]c1ccc(Cl)cc12 (stereo unspecified),–,–,inactive
CCCOC(=O)c1ccccc1,–,–,inactive
Cc1ccc(C(C)C)c(O)c1,–,-6.21%,–
